Binding signal data for 14 molecules are collected here from paper PMC12136788.

Changes are numbered by the printed parent chain. Over roughly 24,000 sequences, “enrichment r” has its median near 0.99; the highest 2% begin near 3.7. Only a selection was taken, and the highest values are over-represented in it overall.

T1: UNK ZnF1-3 (human, UniProt Q9C0B0 31-174)
T1 sequence: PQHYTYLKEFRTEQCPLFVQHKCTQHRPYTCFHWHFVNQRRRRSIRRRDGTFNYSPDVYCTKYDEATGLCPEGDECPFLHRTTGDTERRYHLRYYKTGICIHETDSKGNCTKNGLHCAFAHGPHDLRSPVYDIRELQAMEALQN

B1: chr14:57521665:57521666:+_ENSMUSG00000021945_ENSMUST00000022511|mus_mus|FALSE|FALSE (ssRNA)
RNA: GGGAGUUCUACAGUCCGACGAUCAACAACGUCAUCAUCAUCUUCUACUGAUGAGUUCUGAAACUUACUAGAUCUAGACACUAAAGGAUUAGGUGGGCCACUAAAUGAAUUUCCUACGUUCGUGAGACUAGUUGCCAUGGCUGUCAACAGAGGAUUGAGCAUCA
B2: chr4:76721835:76721836:+_ENSG00000138768_ENST00000264904|hu_mus|hu_hu_hu_mus_True|58_108 (ssRNA)
RNA: GGGAGUUCUACAGUCCGACGAUCGUUGGCUGGGGUUUUCUGAGACGCUCUGGAAUAUAACUCAUGUUUGCUAAUAAUCCUAGUUUCCUCUAUGAAAUUCUCUUUGCCAAUCCUCUUCUCUAUUAGUUGCUUUAGUUUCUCUUUCAACAGAGGAUUGAGCAUCA
B3: chr12:48362563:48362564:+_ENSG00000134291_ENST00000256686|hu_mus|FALSE|FALSE (ssRNA)
RNA: GGGAGUUCUACAGUCCGACGAUCUCCGUCAAGCCCUUCGAUAGACCCUUGCGGGGGAAACUGUAAUCACUUUGUAUGGGGAAGGAAAAGAAACGCCAAAAACUUUCCAAAAAGCGGGGGUGGGGUGAGGCGGGAGGGGGAGGUCAACAGAGGAUUGAGCAUCA
B4: chr14:76904430:76904431:+_ENSMUSG00000022010_ENSMUST00000022587|mus_mus|mus_mus_mus_hu_True|48_98 (ssRNA)
RNA: GGGAGUUCUACAGUCCGACGAUCUGCAGCCAAAAACAGAGAGAGGGAAAAAAAGAGGGAACACCAGCAGCCUUGUAUAAGCUAGAUAAAACCGCCUGGCUUUCCGCAGCCCAGGGAGAAACAGAAAACGGCAGCCCUAAUUUACAACAGAGGAUUGAGCAUCA
B5: chr14:76904430:76904431:+_ENSMUSG00000022010_ENSMUST00000022587|mus_mus|mus_mus_mus_hu_True|48_88 (ssRNA)
RNA: GGGAGUUCUACAGUCCGACGAUCUGCAGCCAAAAACACCCUCGUGGCGGGAGGGAGGGAACACCAGCAGCCUUGUAUAAGCUAGAUAAAACCGCCUGGCUUUCCGCAGCCCAGGGAGAAACAGAAAACGGCAGCCCUAAUUUACAACAGAGGAUUGAGCAUCA
B6: chr14:76904430:76904431:+_ENSMUSG00000022010_ENSMUST00000022587|mus_mus|mus_mus_mus_hu_True|68_68 (ssRNA)
RNA: GGGAGUUCUACAGUCCGACGAUCUGCAGCCAAAAACACCCUCGUGGAAAAAAAGAGGGAACACCAGCAGCCUGGUUUAAGCUAGAUAAAAUCUUCUGGCUUUCCGCAGCCCAGGGAGAAACAGAAAACGGCAGCCCUAAUUUACAACAGAGGAUUGAGCAUCA
B7: chr14:76904430:76904431:+_ENSMUSG00000022010_ENSMUST00000022587|mus_mus|mus_mus_mus_hu_True|98_98 (ssRNA)
RNA: B4 RNA with C91U, G93U, C94U
B8: chr14:76904430:76904431:+_ENSMUSG00000022010_ENSMUST00000022587|mus_mus|mus_mus_mus_hu_True|98_108 (ssRNA)
RNA: B4 RNA with A27U, C29G, C30A, C36A, C91U, G93U, C94U
B9: chr14:76904430:76904431:+_ENSMUSG00000022010_ENSMUST00000022587|mus_mus|mus_mus_mus_hu_True|88_98 (ssRNA)
RNA: B4 RNA with A47C, A48G, A49G, A50G, A52G, A53G, C91U, G93U, C94U
B10: chr14:76904430:76904431:+_ENSMUSG00000022010_ENSMUST00000022587|mus_mus|mus_mus_mus_hu_True|38_98 (ssRNA)
RNA: B4 RNA with C91U, G93U, C94U, G97A, U101G, C104U
B11: chr7:148083511:148083512:+_ENSMUSG00000025487_ENSMUST00000026560|mus_mus|FALSE|FALSE (ssRNA)
RNA: GGGAGUUCUACAGUCCGACGAUCCAAAUCCAGCACUCGCGGCUGCACCCACGUCAUGUGAACCCGCUUGUCCACCUCGUCUAUGCUGCCUCUCACCAGCCCCACCGAGAGUGCCUUCAUCACCAGCAACUCCACCUUGUUGACCAACAGAGGAUUGAGCAUCA
B12: 104840732_104840852_1265_3pUTR_ENSMUSG00000021710_ENSMUST00000109315|mouse|control|control (ssRNA)
RNA: GGGAGUUCUACAGUCCGACGAUCGACCACCUCAAUGGGAAAGUACUCCUUGAGGGACUCCUGGUCCACAGAGUACUUGAGCUCCUCUGUCUGGGUCAUGUAGUAAUGGAGGUCCCAUGCGUUGAUCUUCCCGUCGUAUGCAAACAACAGAGGAUUGAGCAUCA
B13: chr15:63447868:63447869:-_ENSG00000185088_ENST00000411926|hu_hu|FALSE|FALSE (ssRNA)
RNA: GGGAGUUCUACAGUCCGACGAUCCCCUUCUGUGAGUCUGGCCUUUCCUCCUGUAGGCUGGCACAACACUGUUGAACAACCUACACAAAGAACCACUGUCUGAGCAUGGCUGAAAACCGUGGUGAUCUUGUAGCAACCUGGACACAACAGAGGAUUGAGCAUCA
B14: chr3:148479741:148479742:-_ENSMUSG00000028184_ENSMUST00000106128|mus_mus|motif|central (ssRNA)
RNA: GGGAGUUCUACAGUCCGACGAUCACAAUGCAGGCCUACAGAAAAACAAAACAAAACAAAAACAAAAACCGGUAGGGCCCGGUUUACAGACUCAGUUCACCAACUGCCGCAAGGAACAUGGCCGGGAGGGAGGGUCUCUUGUUUCAACAGAGGAUUGAGCAUCA

The target of the test is T1, UNK ZnF1-3. Description: nsRBNS (natural sequence RNA bind-n-seq); RBNS binding buffer (assumed for nsRBNS): 25 mM Tris pH 7.5, 150 mM KCl, 3 mM MgCl2, 0.01% Triton X-100, 500 ug/ml BSA, 20 U/ml SUPERase-In, 4 C; UNK is unkempt and MSI1 is Musashi-1; names of the RNAs are library labels; protein concentration not given here; high values mean tight binding.
With B1, the binding signal stood at 1.09 enrichment R.

For the molecule B2, the binding signal turned out to be 0.387 enrichment R.

For the molecule B3, the binding signal amounted to 2.36 enrichment R.

Take B4: the binding signal came to 3.64 enrichment R.

With B5, the binding signal came to 2.24 enrichment R.

In the case of B6, the binding signal turned out to be 2.29 enrichment R.

For the molecule B7, the binding signal was 4.46 enrichment R.

B8 showed a binding signal of 3.93 enrichment R.

B9 returned a binding signal of 3.29 enrichment R.

B10 returned a binding signal of 4.97 enrichment R.

The molecule B11 gave a binding signal of 0.937 enrichment R.

On to B12, for which the binding signal was 0.691 enrichment R.

B13: the binding signal was found to be 0.955 enrichment R.

B14 had a binding signal of 2.06 enrichment R.
